# PubChem BioAssay (NCI)
# Compounds without any hit were thinned out: in the full panel of roughly 83,000, 20% have a hit.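 The test compound was applied at a single concentration to cells in 96-well plates for 48 hours, and percent growth was recorded.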 The source made the active and inactive calls. How the source made its calls: active means growth percent below 10; inactive means the rest.
# Test system: SK-MEL-28 melanoma
# Experiment: NCI-60 one-dose screen, 48 h (100 = growth as untreated, 0 = no growth, -100 = all killed)
# Conditions: 10 µM unless noted
row,Compound,growth
1,Cc1cc(C)c(S(=O)(=O)Oc2ccccc2[N+](=O)[O-])c(C)c1,50.6% (inactive)
2,CCCOc1ccc(/C=N/Nc2cc(C)nc3ccc(Br)cc23)cc1,102% (inactive)
3,COc1ccc2nc(-c3ccc(-c4noc(-c5cc(OC)c(OC)c(OC)c5)n4)cc3)[nH]c2c1,51.3% (inactive)
4,CCCCCN1C=C/C(=C\C(=O)N(C)c2ccc(Oc3ccccc3)cc2)c2ccccc21,102% (inactive)
5,COc1cc2oc(-c3cccc(C(=O)Nc4ccccc4)c3)cc(=O)c2c(O)c1OC,87.4% (inactive)
6,c1ccc2c(-c3nccs3)c[nH]c2c1,100% (inactive)
7,O=C(O)c1ccc(NCc2cn(-c3ccc(C(F)(F)F)cc3)nc2-c2ccc(C(=O)O)cc2)cc1,112% (inactive)
8,NS(=O)(=O)c1ccc(CCN2C(=O)C=CC2=O)cc1,107% (inactive)
9,C/C(=N\Nc1cc(C)nc2ccc(Br)cc12)c1ccc([N+](=O)[O-])cc1,99.2% (inactive)
10,CCCCCCNC(=O)Oc1ccc(/C(=C(\C)c2ccccc2)c2ccc(OCCN3CCCCC3)cc2)cc1,48.8% (inactive)
11,CCCNC(=O)Oc1ccc(/C(=C(\C)c2ccccc2)c2ccc(OCCCN(C)C)cc2)cc1,70.8% (inactive)
12,O=C1c2ccccc2C(=O)c2c([N+](=O)[O-])ccc(Cl)c21,106% (inactive)
13,O=C1Nc2cc(Cl)ccc2/C1=C\c1c(-c2ccc(F)cc2)nc2ccccn12,28.2% (inactive)
14,CSc1nc2sc3cccc(Cl)c3n2c(=N)c1C#N,115% (inactive)
15,Cc1cccc(C)c1N=c1oc2ccc(Cl)cc2nc1-c1ccccc1O,93.4% (inactive)
16,C=C(C)[C@@H]1CC[C@]2(C(=O)N3CCN(C)CC3)CC[C@]3(C)[C@H](CC[C@@H]4[C@@]5(C)CC[C@H](OCCC#N)C(C)(C)[C@@H]5CC[C@]43C)[C@@H]12,112% (inactive)
17,Cc1cc2nc3c4ccc(Br)cc4n(CCN(C)C)c3nc2cc1C,42.4% (inactive)
18,O=C(/C=C/c1ccc(Cl)cc1)c1ccc(NC(=O)N2CCN(c3cc4c(cc3F)c(=O)c(C(=O)O)cn4C3CC3)CC2)cc1,99.2% (inactive)
19,CN(C)CCC(=O)c1ccc([N+](=O)[O-])cc1,104% (inactive)

row,Compound,growth
1,COc1ccc(-c2nc([C@@H](C)Sc3nc(N)cc(N)n3)c(C)s2)cc1OCCN1CCOCC1,113% (inactive)
2,CCN1CCN(CCNc2nccc(-c3c(-c4cccc(OC)c4)nc4occn34)n2)S1(=O)=O,47.3% (inactive)
3,NS(=O)(=O)c1ccc(CCN2C(=O)c3cc(Cl)c(Cl)cc3C2=O)cc1,110% (inactive)
4,COc1ccc(-c2cnc3c(-c4cccc5cnccc45)cnn3c2)cc1,60.5% (inactive)
5,N#C/C(=C\c1ccc(Cl)cc1)n1nnc2cc(F)c(F)cc21,29.6% (inactive)
6,C=C1C(=O)O[C@H]2[C@H]1CC/C(CNC(=O)/C=C/c1ccccc1)=C\CC[C@@]1(C)O[C@@H]21,-38.1% (active)
7,COc1ccc(-c2nc(S(=O)(=O)c3ccccc3)c(S(=O)CC(=O)N3CCC(C)CC3)o2)cc1 (stereo not drawn),19.2% (inactive)
8,COC(=O)/C=C1\S/C(=N\NC(=O)c2cc3ccc2/C=C\c2ccc(cc2)/C=C\3)N(c2ccccc2)C1=O,82.5% (inactive)
9,O=C(c1nc2ccccc2[nH]1)C1C(c2ccc(Br)cc2)C2CC3CCCC[C@H]3N2[C@@]12C(=O)Nc1cc(Cl)ccc12 (stereo partly drawn),62.4% (inactive)
10,Oc1cccc(CCc2ccc(Oc3cc(CCc4cccc(O)c4)cc(O)c3O)cc2)c1,88.6% (inactive)
11,NC(=NCCCOc1ccc(F)cc1)Nc1ccc(I)cc1,88.3% (inactive)
12,CN(CCN(C)c1ccc(C(=N)N)cc1)c1ccc(C(=N)N)cc1,108% (inactive)
13,COc1cc(C(=O)Nc2cc3c(cc2Oc2cc(C)cc(C)c2)C(=O)N(C)[C@@H](CC(=O)N(C)O)C(=O)N3)c(Br)c(OC)c1OC,-49.1% (active)
14,CCNC(=O)Oc1ccc(/C(=C(\C)c2ccccc2)c2ccc(OCCN3CCCCC3)cc2)cc1,47.2% (inactive)
15,COc1cc(NC(C)CCCNC(=O)CCC(=O)NCCCNCCCCCCCCCCNCCCNC(=O)CCC(=O)NCCCC(C)Nc2cc(OC)cc3cccnc23)c2ncccc2c1 (stereo not drawn),86.8% [8 µM] (inactive)
16,O=C(N/N=C/c1ccc(Oc2ccccc2)cc1)c1cnn2c1NC(c1ccccc1)C2 (stereo not drawn),56.2% (inactive)
17,Cc1c(C(=O)NCCC(=O)NO)sc2ncnc(Nc3ccc(F)c(Cl)c3)c12,112% (inactive)
18,COc1cc2nc(-c3ccc(C(F)(F)F)cc3)cc(OCCCN3CCOCC3)c2cc1OC,42.1% (inactive)
19,C=CCN1C(=O)/C(=C/C(=O)OC)S/C1=N\NC(=O)c1cc2ccc1/C=C\c1ccc(cc1)/C=C\2,102% (inactive)
